Inconclusive results are not listed. Unmarked numbers belong to inactive results. Activity calls are given as the source filed them. Calls follow the shape of the dose curve; as a rule, active = well fitted cell-killing curve with a large enough effect; inconclusive = small, poorly fitted or top-dose-only effect, or effect the other way; inactive = no such curve, though single readings can be large or run the other way.
Key:
[1] = Quantitative High-Throughput drug screen in 47 multiple myeloma cell lines against the NCATS MIPE library collection: MM1S_ATCC cell viability assay (AID 1918980); also: nearly all actives have a fitted effect of over 45% in size
Procedure, shortened: (§1)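 Cells were exposed to library compounds for 48 hours, after which ATP was measured by CellTiter-Glo. Signal was taken as median relative luminescence units.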

[2] = Quantitative High-Throughput drug screen in 47 multiple myeloma cell lines against the NCATS MIPE library collection: MM1R_ATCC cell viability assay (AID 1918981); also: nearly all actives have a fitted effect of over 35% in size
Procedure, shortened: as §1

[3] = Quantitative High-Throughput drug screen in 47 multiple myeloma cell lines against the NCATS MIPE library collection: LP1_DSMZ cell viability assay (AID 1918982); also: nearly all actives have a fitted effect of over 35% in size
Procedure, shortened: as §1

[4] = Quantitative High-Throughput drug screen in 47 multiple myeloma cell lines against the NCATS MIPE library collection: KMS28PE_JCRB cell viability assay (AID 1918983); also: nearly all actives have a fitted effect of over 35% in size
Procedure, shortened: as §1

[5] = Quantitative High-Throughput drug screen in 47 multiple myeloma cell lines against the NCATS MIPE library collection: L363_DSMZ cell viability assay (AID 1918984); also: nearly all actives have a fitted effect of over 40% in size
Procedure, shortened: as §1

[6] = Quantitative High-Throughput drug screen in 47 multiple myeloma cell lines against the NCATS MIPE library collection: KMS34_JCRB cell viability assay (AID 1918985); also: nearly all actives have a fitted effect of over 40% in size
Procedure, shortened: as §1

[7] = Quantitative High-Throughput drug screen in 47 multiple myeloma cell lines against the NCATS MIPE library collection: OCIMY7_PLB cell viability assay (AID 1918987); conditions: OCI-MY7 myeloma viability, CellTiter-Glo ATP, 48 h; viability (% of DMSO): at 45.8 µM (top of the series); also: nearly all actives have a fitted effect of over 65% in size
Procedure, shortened: as §1

[8] = Quantitative High-Throughput drug screen in 47 multiple myeloma cell lines against the NCATS MIPE library collection: OCIMY5_PLB cell viability assay (AID 1918988); also: nearly all actives have a fitted effect of over 65% in size
Procedure, shortened: as §1

[9] = Quantitative High-Throughput drug screen in 47 multiple myeloma cell lines against the NCATS MIPE library collection: OPM1_PLB cell viability assay (AID 1918989); also: nearly all actives have a fitted effect of over 40% in size
Procedure, shortened: as §1

[10] = Quantitative High-Throughput drug screen in 47 multiple myeloma cell lines against the NCATS MIPE library collection: XG6_PLB cell viability assay (AID 1919865); also: nearly all actives have a fitted effect of over 40% in size
Procedure, shortened: as §1

[11] = Quantitative High-Throughput drug screen in 47 multiple myeloma cell lines against the NCATS MIPE library collection: XG1_PLB cell viability assay (AID 1919866); also: nearly all actives have a fitted effect of over 35% in size
Procedure, shortened: as §1

[12] = Quantitative High-Throughput drug screen in 47 multiple myeloma cell lines against the NCATS MIPE library collection: VP6_DJ cell viability assay (AID 1919867); also: nearly all actives have a fitted effect of over 40% in size
Procedure, shortened: as §1

[13] = Quantitative High-Throughput drug screen in 47 multiple myeloma cell lines against the NCATS MIPE library collection: UTMC2_PLB cell viability assay (AID 1919868); conditions: CellTiter-Glo ATP luminescence, 48 h; viability (% of DMSO control): at 45.8 µM (top of the series); also: nearly all actives have a fitted effect of over 55% in size
Procedure, shortened: as §1

[14] = Quantitative High-Throughput drug screen in 47 multiple myeloma cell lines against the NCATS MIPE library collection: PE2_PLB cell viability assay (AID 1919869); also: nearly all actives have a fitted effect of over 35% in size
Procedure, shortened: as §1

[15] = Quantitative High-Throughput drug screen in 47 multiple myeloma cell lines against the NCATS MIPE library collection: PCM6_Riken cell viability assay (AID 1919870); also: nearly all actives have a fitted effect of over 30% in size
Procedure, shortened: as §1

[16] = Quantitative High-Throughput drug screen in 47 multiple myeloma cell lines against the NCATS MIPE library collection: RPMI8226_ATCC cell viability assay (AID 1919871); also: nearly all actives have a fitted effect of over 30% in size
Procedure, shortened: as §1

[17] = Quantitative High-Throughput drug screen in 47 multiple myeloma cell lines against the NCATS MIPE library collection: OPM2_DSMZ cell viability assay (AID 1919872); also: nearly all actives have a fitted effect of over 30% in size
Procedure, shortened: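 CellTiter-Glo luminescence (ATP) after 48 h compound exposure, 37C/5% CO2; 500 cells/well; MIPE 4.0 approved/investigational drugs pinned in; DMSO = 100%, media only = 0% viability.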

[18] = Quantitative High-Throughput drug screen in 47 multiple myeloma cell lines against the NCATS MIPE library collection: U266_ATCC cell viability assay (AID 1919864); also: nearly all actives have a fitted effect of over 35% in size
Procedure, shortened: as §1

[19] = Quantitative High-Throughput drug screen in 47 multiple myeloma cell lines against the NCATS MIPE library collection: SKMM1_PLB cell viability assay (AID 1919863); conditions: SKMM1 myeloma viability, CellTiter-Glo ATP, 48 h; viability: stronger effect = lower value; also: nearly all actives have a fitted effect of over 35% in size
Procedure, shortened: as §1
Potency is read from the fitted curve at half-maximal effect.

Structure (SMILES) | Potency [1] | Potency [2] | Potency [3] | Potency [4] | Potency [5] | Potency [6] | Potency [7] | Potency [8] | Potency [9] | Potency [10] | Potency [11] | Potency [12] | Potency [13] | Potency [14] | Potency [15] | Potency [16] | Potency [17] | Potency [18] | Potency [19] | viability [19]
CC(C)N1[N]C(=C2C=c3cc(O)ccc3=N2)c2c(N)ncnc21 | 0.469 µM (active) | 0.418 µM (active) | 0.0026 µM (active) | 0.209 µM (active) | 0.059 µM (active) | 0.296 µM (active) | 0.743 µM (active) | 1.18 µM (active) | 0.296 µM (active) | 0.296 µM (active) | 0.0935 µM (active) | 0.264 µM (active) | 0.187 µM (active) | 0.148 µM (active) | 1.18 µM (active) | 0.0418 µM (active) | 0.235 µM (active) | – | – | –
COc1cccc2c1C(=O)c1c(O)c3c(c(O)c1C2=O)C[C@@](O)(C(=O)CO)C[C@@H]3O[C@H]1C[C@H](N)[C@H](OC2CCCCO2)[C@H](C)O1 (stereo partly specified) | 0.132 µM (active) | 0.296 µM (active) | 18.7 µM (active) | 2.64 µM (active) | inactive | 2.64 µM (active) | – | 2.09 µM (active) | – | 0.662 µM (active) | 1.87 µM (active) | 5.26 µM (active) | 0.166 µM (active) | 1.18 µM (active) | 1.32 µM (active) | 7.43 µM (active) | – | – | – | –
CC[C@@]1([C@@H]2O[C@@H]([C@H]3O[C@@](O)(CO)[C@H](C)C[C@H]3C)C[C@H]2C)CC[C@H]([C@]2(C)CC[C@]3(C[C@H](O)[C@@H](C)[C@@H]([C@@H](C)[C@@H](OC)[C@H](C)C(=O)O)O3)O2)O1 | 0.182 µM (active) | 0.229 µM (active) | 0.0645 µM (active) | 0.512 µM (active) | – | 0.724 µM (active) | 0.229 µM (active) | 0.102 µM (active) | – | 0.257 µM (active) | 0.363 µM (active) | – | 0.182 µM (active) | 0.323 µM (active) | – | 0.229 µM (active) | 0.144 µM (active) | 0.363 µM (active) | – | –
O=C(Nc1cccc(Nc2ncc(Br)c(NCCc3cnc[nH]3)n2)c1)N1CCCC1 | 18.7 µM (active) | 14.8 µM (active) | 20.9 µM (active) | – | inactive | 2.96 µM (active) | 3.72 µM (active) | 14.8 µM (active) | 1.87 µM (active) | 0.59 µM (active) | 0.372 µM (active) | 2.64 µM (active) | 0.662 µM (active) | 2.96 µM (active) | 3.32 µM (active) | 18.7 µM (active) | – | 16.6 µM (active) | 23.5 µM (active) | –
O=C(CN1C(=O)C2(CCCC2)NC[C@H]1c1cc(F)cc(F)c1)Nc1ccc2c(c1)C[C@@]1(C2)C(=O)Nc2ncccc21 | inactive | inactive | inactive | – | inactive | inactive | – | inactive | inactive | inactive | inactive | – | inactive | – | inactive | inactive | inactive | – | – | 120%

— PubChem BioAssay (NCATS)
